Screens as filed in PubChem BioAssay.
Sampled rows, rich in hits. Any-hit rate of the full collection: about 6%.
D1 antagonist: human D1 dopamine receptor antagonism | HEK293 TREx D1 cells, calcium flux, dopamine EC80; stronger effect = lower value | activity change, negative = inhibition, % at 10 µM | 3.2% of 360,000 active; in the data active = activity change below about -30%; note: % is set by controls: 0 for no effect and ±100 for the full control effect
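Kinetic fluorescence of a calcium dye serves as the read-out. D1-expressing Hek293 Trex cells, induced overnight at 30 C, are exposed to compound for 180 s before an EC80 dopamine addition, then read 180 s further.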
D3 antag: D3 dopamine receptor (human) antagonism; 2.5% of 360,000 active; P35462; D3R cells, DiscoveRx beta-arrestin luminescence, antagonist mode; stronger effect = lower value; max response, negative = inhibition, %; in the data active = max response below about -50%; note: % is set by controls: 0 for no effect and ±100 for the full control effect
Target sequence (P35462 whole entry, looked up): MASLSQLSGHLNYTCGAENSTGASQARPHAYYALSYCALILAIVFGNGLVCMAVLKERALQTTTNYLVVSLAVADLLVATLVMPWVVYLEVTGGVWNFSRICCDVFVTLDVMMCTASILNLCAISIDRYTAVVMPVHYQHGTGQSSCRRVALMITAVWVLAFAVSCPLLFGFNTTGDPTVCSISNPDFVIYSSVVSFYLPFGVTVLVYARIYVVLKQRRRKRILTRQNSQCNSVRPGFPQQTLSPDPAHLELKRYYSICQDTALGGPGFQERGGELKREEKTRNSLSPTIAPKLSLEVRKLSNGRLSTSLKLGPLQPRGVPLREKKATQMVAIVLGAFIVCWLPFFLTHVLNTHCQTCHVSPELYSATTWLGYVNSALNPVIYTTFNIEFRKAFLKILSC
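Cells plated overnight at 1500 cells/well, then exposed to library compounds with dopamine controls for 90 minutes at 37 degrees C. DiscoveRx reagent added for 30–60 minutes at room temperature; luminescence read, quantitative HTS format.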
D1 potentiator: enhances dopamine response at the human D1 receptor; 0.036% of 360,000 active; P21728; potentiation, % at 10 µM; HEK293 TREx D1 cells, calcium flux, dopamine EC20 potentiation; in the data active = potentiation above about 30%; note: 0% is about no effect
D1 agonist: activates the human D1 dopamine receptor; P21728; HEK293 T-REx D1 cells, calcium flux, agonist mode; activation, % at 2 µM; 1% of 360,000 active; in the data active = activation above about 30%; note: 0% is about no effect
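Tetracycline-induced HEK293 TREx D1 cells, force-coupled to calcium signalling, were dye-loaded with a no-wash calcium kit. Compound was pin-added after a 10 s baseline. Fluorescence was read kinetically at 1 cycle/s for 180 s, with calcium rises flagged as agonism.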
D3 ag: D3 dopamine receptor (human) agonism; max activation, %; D3R DiscoveRx beta-arrestin cells, luminescence, 90 min; AID 652048; 0.58% of 410,000 active; P35462; in the data active = max activation above about 30%; note: 0% is about no effect
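Agonist-mode cell screen: cells plated at 1500/well and incubated overnight at 37 °C, then exposed to library compounds for 90 min at 37 °C. Detection reagent was added for 30–60 min at room temperature, and luminescence was read.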
The depositor's hits bear a star; ? = inconclusive; / = no result given.

SMILES	D1 antagonist	D3 antag	D1 potentiator	D1 agonist	D3 ag
O=C(NC1CCCC1)C(c1ccncc1)N(CCCN1CCOCC1)C(=O)c1ccc(-c2ccccc2)[nH]1 (stereo not given)	4	-5	10	0	-2
COCCn1c(-c2ccc(OC)cc2)cnc1SCC(=O)Nc1ccc(OC)cc1OC	-5	-26	-1	7	-4
Cc1cc(=O)n2nc(N3CCCC(C(=O)Nc4ccc(C)c(C)c4)C3)sc2n1 (stereo not given)	-59*	11	-4	2	0
Cn1nc(C(=O)OCC(=O)Nc2ccc3ccccc3c2)c2ccccc2c1=O	7	12	15	7	3
Cc1nn2c(N3CCN(CCO)CC3)c3c(nc2c1-c1ccccc1)CCCC3	-66*	-20	-2	9	-20
COc1cc(-c2cnc3c(NC=O)cc(-c4ccccc4Cl)cn23)cc(OC)c1OC	/	0	/	/	-7
COc1ccc(-n2cc(CNCCc3nc(C)cc(C)n3)c(-c3ccccc3Cl)n2)cc1	25	-85*	-1	40*	-25
COc1cc(NC(=O)CCc2c(C)nc3c(c(C)nn3-c3ccccc3)c2C)cc(OC)c1OC	-12	/	-6	1	3
O=C1NC[C@H](CCCCN2CCN(CCc3ccccc3)C(=O)C2=O)N(CCC2CCCCC2)C1=O	/	14	/	/	7
Cc1noc(/C=C/N(C)C)c1S(=O)(=O)N1CCCC(C(=O)NCc2ccc(Cl)cc2)C1 (stereo not given)	-2	-5	-6	8	5
CCN(CC)CCOC(=O)c1ccc(NC(=O)CCCN2C(=O)/C(=C/c3cccs3)SC2=S)cc1	-77*	-74*	-22	10	-46
Cc1onc(-c2c(Cl)cccc2Cl)c1C(=O)c1c[nH]c(C(=O)NCCCN2CCOCC2)c1	-18	-54*	-1	4	-1
COc1ccc(/C=N/NC(=O)c2cc(C(C)(C)C)[nH]n2)cc1COc1ccc(F)cc1F	0	-27	0	4	-11
O=C(/C=C/c1ccccc1Cl)N1CCN(c2ncccn2)CC1	-31*	9	-2	3	3
Cc1coc2cc3oc(=O)c(CCC(=O)NCCCN4CCOCC4)c(C)c3cc12	5	12	-8	2	11
COc1cc(CNCCCN2CCOCC2)cc(Br)c1OCc1ccc(Cl)cc1	/	-23	-7	72*	-14
O=C(Nc1ccc(O)c(-c2nc3ccccc3o2)c1)c1sc2ccccc2c1Cl	-30*	/	0	0	2
CCOC(=O)C1CCCN(C(=O)c2ccc3c(c2)N(Cc2ccccc2F)C(=O)c2ccccc2S3=O)C1 (stereo not given)	-36*	/	0	2	9
CC1CCCN(C(=O)CSCC(=O)Nc2nc(-c3cccs3)cs2)C1 (stereo not given)	-84*	-10	/	12	4
CCc1ccc(NCc2cc3ccc(OC)cc3n(CC(=O)Nc3cccc(Cl)c3C)c2=O)cc1	25	/	1	2	5
CNc1nc(-c2ccc3c(c2)CCN3C(=O)c2ccc(F)cc2)cs1	-38*	2	-10	9	1
COc1ccc(-c2noc(CCCC(=O)NC3CCCCC3)n2)cc1	-37*	1	-14	6	5
COc1ccccc1NC(=O)C(=O)NCC(c1ccco1)N1CCc2ccccc2C1 (stereo not given)	-8	-3	-2	2	-4
Cc1ccccc1OCC(O)CN1CCN(c2ccc(Cl)cc2)CC1 (stereo not given)	-26	?	-12	5	2
CCOC(=O)N1CCN(C(=O)c2ccc(-n3c(=S)[nH]c4ccccc4c3=O)cc2)CC1	-1	13	-6	-2	42*
CC(OC(=O)CCCN=C1NS(=O)(=O)c2ccccc21)C(=O)Nc1ccccc1F (stereo not given)	-39*	6	-12	3	-1
Cc1ccc(-c2nc3scc(CCNS(=O)(=O)c4c(C)noc4C)n3n2)cc1	/	/	-2	32*	-11
O=C1c2oc3ccccc3c(=O)c2C(c2cccc(O)c2)N1c1nncs1 (stereo not given)	0	/	-6	0	-17
CC(C)N1CCN(c2ccc(OCC3COC(Cn4cncn4)(c4ccc(Cl)cc4Cl)O3)cc2)CC1 (stereo not given)	/	-20	/	/	-14
CCN(CC)CCNC(=O)C1c2ccccc2C(=O)N(CCOC)C1c1ccc(F)cc1 (stereo not given)	14	-62*	4	0	-8
